ChEMBL document CHEMBL2218924, “A broad activity screen in support of a chemogenomic map for kinase signalling research and drug discovery” (Biochem J, 2013)

target: Protein kinase C beta type (Homo sapiens) (UniProt P05771); conditions: at 1 µM
Sequence (P05771 2-671 limits assumed): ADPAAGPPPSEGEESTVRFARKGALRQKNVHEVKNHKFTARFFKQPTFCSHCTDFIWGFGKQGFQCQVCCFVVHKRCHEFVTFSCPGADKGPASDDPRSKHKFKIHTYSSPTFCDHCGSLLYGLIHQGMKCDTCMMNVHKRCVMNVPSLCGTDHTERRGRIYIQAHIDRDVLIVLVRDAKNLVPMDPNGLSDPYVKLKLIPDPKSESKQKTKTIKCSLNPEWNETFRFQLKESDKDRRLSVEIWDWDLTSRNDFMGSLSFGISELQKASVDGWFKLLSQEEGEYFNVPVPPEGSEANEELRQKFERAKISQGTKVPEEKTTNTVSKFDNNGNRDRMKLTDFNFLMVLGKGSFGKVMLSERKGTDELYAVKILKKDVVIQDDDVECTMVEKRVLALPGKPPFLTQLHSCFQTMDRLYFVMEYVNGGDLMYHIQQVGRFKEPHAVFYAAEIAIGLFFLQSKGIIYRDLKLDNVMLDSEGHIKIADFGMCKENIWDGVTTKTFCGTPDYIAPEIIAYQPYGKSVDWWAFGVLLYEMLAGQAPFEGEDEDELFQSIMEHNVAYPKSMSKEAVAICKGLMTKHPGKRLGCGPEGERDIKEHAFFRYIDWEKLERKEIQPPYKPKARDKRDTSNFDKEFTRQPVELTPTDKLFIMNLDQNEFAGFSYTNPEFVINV

Structure (SMILES)	residual activity
C[S+]([O-])c1ccc(-c2nc(-c3ccc(F)cc3)c(-c3ccncc3)[nH]2)cc1 (stereo unspecified)	104%
CCn1cnc2c(Nc3cccc(Cl)c3)nc(N[C@@H]3CCCC[C@@H]3N)nc21	99%
COC(=O)[C@@]1(O)C[C@H]2O[C@]1(C)n1c3ccccc3c3c4c(c5c6ccccc6n2c5c31)C(=O)NC4	67%
O=c1[nH]c2ccccc2n1C1CCN(Cc2ccc(-c3nc4cc5[nH]cnc5cc4nc3-c3ccccc3)cc2)CC1	88%
O=C1c2ccccc2-c2nc3nnnn3nc21	101%
CC(C)[C@H](CO)Nc1nc(Nc2cccc(Cl)c2)c2ncn(C(C)C)c2n1	120%
COc1cc2ncnc(Nc3ccc(OCc4ccccc4)cc3)c2cc1OC	105%
COc1cc(OC)c(/C=C2\C(=O)Nc3ccccc32)c(OC)c1	103%
CC(C)(C)c1cc(C=C(C#N)C#N)cc(Br)c1O	108%
O=C1Nc2ccc3ncsc3c2/C1=C/c1c[nH]cn1	67%
COc1ccc2c(c[n+](C)c3c4cc5c(cc4ccc23)OCO5)c1OC	87%

target: Protein kinase C beta type (Homo sapiens) (UniProt P05771); conditions: at 10 µM

Structure (SMILES)	residual activity
C[S+]([O-])c1ccc(-c2nc(-c3ccc(F)cc3)c(-c3ccncc3)[nH]2)cc1 (stereo unspecified)	75%
CCn1cnc2c(Nc3cccc(Cl)c3)nc(N[C@@H]3CCCC[C@@H]3N)nc21	92%
COC(=O)[C@@]1(O)C[C@H]2O[C@]1(C)n1c3ccccc3c3c4c(c5c6ccccc6n2c5c31)C(=O)NC4	18%
O=c1[nH]c2ccccc2n1C1CCN(Cc2ccc(-c3nc4cc5[nH]cnc5cc4nc3-c3ccccc3)cc2)CC1	93%
O=[N+]([O-])/C=C/c1ccc2c(c1)OCO2	106%
CC(C)[C@H](CO)Nc1nc(Nc2cccc(Cl)c2)c2ncn(C(C)C)c2n1	96%
COc1cc2ncnc(Nc3ccc(OCc4ccccc4)cc3)c2cc1OC	101%
COc1cc(OC)c(/C=C2\C(=O)Nc3ccccc32)c(OC)c1	101%
CC(C)(C)c1cc(C=C(C#N)C#N)cc(Br)c1O	108%
O=C1Nc2ccc3ncsc3c2/C1=C/c1c[nH]cn1	43%

target: Protein kinase C gamma type (Homo sapiens) (UniProt P05129); conditions: at 1 µM

Structure (SMILES)	residual activity
C[S+]([O-])c1ccc(-c2nc(-c3ccc(F)cc3)c(-c3ccncc3)[nH]2)cc1 (stereo unspecified)	104%
CCn1cnc2c(Nc3cccc(Cl)c3)nc(N[C@@H]3CCCC[C@@H]3N)nc21	81%
COC(=O)[C@@]1(O)C[C@H]2O[C@]1(C)n1c3ccccc3c3c4c(c5c6ccccc6n2c5c31)C(=O)NC4	19%
O=c1[nH]c2ccccc2n1C1CCN(Cc2ccc(-c3nc4cc5[nH]cnc5cc4nc3-c3ccccc3)cc2)CC1	108%
O=[N+]([O-])/C=C/c1ccc2c(c1)OCO2	103%
CC(C)[C@H](CO)Nc1nc(Nc2cccc(Cl)c2)c2ncn(C(C)C)c2n1	102%
COc1cc2ncnc(Nc3ccc(OCc4ccccc4)cc3)c2cc1OC	105%
COc1cc(OC)c(/C=C2\C(=O)Nc3ccccc32)c(OC)c1	98%
CC(C)(C)c1cc(C=C(C#N)C#N)cc(Br)c1O	98%
O=C1NC(=O)c2c1c1c3ccccc3n3c1c1c2c2ccccc2n1C1CCC3O1	92%
CCc1nc(-c2ccc(OC)cc2)[nH]c1-c1ccncc1	108%
N/C(=N\[N+](=O)[O-])N/N=C\c1ccc(-c2cccc([N+](=O)[O-])c2)o1	91%
O=C1Nc2ccc3ncsc3c2/C1=C/c1c[nH]cn1	69%

target: Protein kinase C gamma type (Homo sapiens) (UniProt P05129); conditions: at 10 µM

Structure (SMILES)	residual activity
C[S+]([O-])c1ccc(-c2nc(-c3ccc(F)cc3)c(-c3ccncc3)[nH]2)cc1 (stereo unspecified)	103%
CCn1cnc2c(Nc3cccc(Cl)c3)nc(N[C@@H]3CCCC[C@@H]3N)nc21	45%
COC(=O)[C@@]1(O)C[C@H]2O[C@]1(C)n1c3ccccc3c3c4c(c5c6ccccc6n2c5c31)C(=O)NC4	2%
O=c1[nH]c2ccccc2n1C1CCN(Cc2ccc(-c3nc4cc5[nH]cnc5cc4nc3-c3ccccc3)cc2)CC1	98%
O=[N+]([O-])/C=C/c1ccc2c(c1)OCO2	67%
CC(C)[C@H](CO)Nc1nc(Nc2cccc(Cl)c2)c2ncn(C(C)C)c2n1	101%
COc1cc2ncnc(Nc3ccc(OCc4ccccc4)cc3)c2cc1OC	108%
CC(C)(C)c1cc(C=C(C#N)C#N)cc(Br)c1O	103%
O=C1NC(=O)c2c1c1c3ccccc3n3c1c1c2c2ccccc2n1C1CCC3O1	96%
CCc1nc(-c2ccc(OC)cc2)[nH]c1-c1ccncc1	108%
N/C(=N\[N+](=O)[O-])N/N=C\c1ccc(-c2cccc([N+](=O)[O-])c2)o1	94%
O=C1Nc2ccc3ncsc3c2/C1=C/c1c[nH]cn1	21%

target: Protein kinase C delta type (Homo sapiens) (UniProt Q05655); conditions: at 1 µM
Sequence (Q05655 whole entry, looked up): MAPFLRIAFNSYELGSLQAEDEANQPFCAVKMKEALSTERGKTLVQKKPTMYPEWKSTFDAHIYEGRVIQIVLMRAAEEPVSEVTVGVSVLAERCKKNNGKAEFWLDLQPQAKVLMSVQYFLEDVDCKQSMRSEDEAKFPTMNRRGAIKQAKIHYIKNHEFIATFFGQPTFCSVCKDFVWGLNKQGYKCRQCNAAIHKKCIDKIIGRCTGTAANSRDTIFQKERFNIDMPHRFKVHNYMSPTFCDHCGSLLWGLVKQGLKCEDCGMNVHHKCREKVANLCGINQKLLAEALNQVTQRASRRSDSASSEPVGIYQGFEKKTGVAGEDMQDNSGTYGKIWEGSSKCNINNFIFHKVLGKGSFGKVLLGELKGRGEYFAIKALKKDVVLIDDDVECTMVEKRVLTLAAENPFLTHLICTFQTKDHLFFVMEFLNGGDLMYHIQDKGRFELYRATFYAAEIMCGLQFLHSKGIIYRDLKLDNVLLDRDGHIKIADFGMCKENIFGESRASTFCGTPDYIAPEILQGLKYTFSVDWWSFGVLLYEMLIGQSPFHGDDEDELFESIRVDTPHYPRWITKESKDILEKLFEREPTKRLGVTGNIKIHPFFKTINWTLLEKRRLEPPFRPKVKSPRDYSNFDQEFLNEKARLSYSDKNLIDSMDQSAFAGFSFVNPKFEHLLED

Structure (SMILES)	residual activity
C[S+]([O-])c1ccc(-c2nc(-c3ccc(F)cc3)c(-c3ccncc3)[nH]2)cc1 (stereo unspecified)	105%
CCn1cnc2c(Nc3cccc(Cl)c3)nc(N[C@@H]3CCCC[C@@H]3N)nc21	86%
COC(=O)[C@@]1(O)C[C@H]2O[C@]1(C)n1c3ccccc3c3c4c(c5c6ccccc6n2c5c31)C(=O)NC4	18%
COc1ccc2c(c1)/C(=C/c1cnc[nH]1)C(=O)N2	96%
O=c1[nH]c2ccccc2n1C1CCN(Cc2ccc(-c3nc4cc5[nH]cnc5cc4nc3-c3ccccc3)cc2)CC1	107%
O=[N+]([O-])/C=C/c1ccc2c(c1)OCO2	99%
COc1cc2ncnc(Nc3ccc(OCc4ccccc4)cc3)c2cc1OC	104%
CC(C)(C)c1cc(C=C(C#N)C#N)cc(Br)c1O	98%
CCc1nc(-c2ccc(OC)cc2)[nH]c1-c1ccncc1	107%
O=C1Nc2ccc3ncsc3c2/C1=C/c1c[nH]cn1	15%
